Data on 25 molecules can be found in ChEMBL document CHEMBL4296182, “CO-ADD screening of NIH NCI Diversity Set V”.

The test system of assay [1] is Staphylococcus aureus. Nature of the assay: Antibacterial activity against Staphylococcus aureus MRSA ATCC 43300 (CO-ADD:GP_020); MIC in CAMBH media using NBS plates, by Resazurin F(560/590). As to conditions: Concentration 20 uM, ASSAY_TEST Inhibition of Bacterial Growth, detection method Resazurin, Fluorescence (ex560/em590), MEDIA CAMHB, plate type 384well, CORNING #3640, time 18 hr. It is filed as functional.

Assay [2] deals with Acinetobacter baumannii. Nature of the assay: Antibacterial activity against Acinetobacter baumannii ATCC 19606 (CO-ADD:GN_034); MIC in CAMBH media using NBS plates, by Resazurin F(560/590). Type of assay: functional. The conditions noted are these: Concentration 20 uM, ASSAY_TEST Inhibition of Bacterial Growth, detection method Resazurin, Fluorescence (ex560/em590), MEDIA CAMHB, plate type 384well, CORNING #3640, time 18 hr. For orientation: The colour change of resazurin is a common sign of viable cells or microbes.

Assay [3] relates to Escherichia coli. The assay can be described thus: Antibacterial activity against Escherichia coli ATCC 25922 (CO-ADD:GN_001); MIC in CAMBH media using NBS plates, by Resazurin F(560/590). It is filed as functional. The conditions noted are these: Concentration 20 uM, ASSAY_TEST Inhibition of Bacterial Growth, detection method Resazurin, Fluorescence (ex560/em590), MEDIA CAMHB, plate type 384well, CORNING #3640, time 18 hr.

In assay [4] the test system is Klebsiella pneumoniae. The conditions noted are these: Concentration 20 uM; ASSAY_TEST Inhibition of Bacterial Growth; detection method Absorption (OD600); MEDIA CAMHB; plate type 384well; NBS; CORNING #3640; time 18 hr.
In assay [5] the test system is Candida albicans. The conditions noted are these: 20 µM.
For assay [6], the system named is Cryptococcus neoformans. As to conditions: Concentration 20 uM; ASSAY_TEST Inhibition of Fungal Growth; detection method Resazurin; Absorption (OD600-OD570); plate type 384well; NBS; CORNING #3640.

For part of these data: Results with a measured potency or affinity are listed apart.

As a reminder, the Inhibition is the change of the read-out against control, counted positive when it falls. With `O=S(=O)(O)c1ccc(/N=N/c2ccccc2)cc1`, the Inhibition in assay [1] was -3.11%; in assay [2], 7.18%; in assay [3], 5.47%; in assay [4], 7.84%; in assay [5] it was 2.54%; in assay [6] it was -15.64%.

Regarding `CCC(CC)NCCOC(=O)c1ccc([N+](=O)[O-])cc1`, the Inhibition in assay [1] was -1.24%; in assay [2] it was -9.59%; in assay [3] it was 5.41%; in assay [4], 5.67%; in assay [5], 0.5%; in assay [6], -8.44%.

Take `CN1C=C/C(=C/[N+](=O)[O-])N(C)C1=O`: the Inhibition in assay [1] is 9.11%; in assay [2], -6.18%; in assay [3] it was 4.71%; in assay [4], 0.88%; in assay [5] it was 1.05%; in assay [6] it was -5.15%.

Take `C(=N\n1cnnc1)/c1ccc2c(c1)CCC2`: the Inhibition in assay [1] is 10.16%; in assay [2] it was -8.61%; in assay [3], 2.79%; in assay [4] it was 9.91%; in assay [5], 12.8%; in assay [6], -5.02%.

Regarding `C=CCOc1c(CCC)cc(CCC)cc1C(N)=O`, the Inhibition in assay [1] was 13.21%; in assay [2] it was 14.83%; in assay [3], 1.32%; in assay [4], 19.26%; in assay [5], 5.23%; in assay [6], -4.27%.

On to `CC(C)NC(=O)c1ccc(C(C)C)cc1`, for which the Inhibition was 10.05% in assay [1]; -9.59% in assay [2]; 11.28% in assay [3]; -3.37% in assay [4]; -0.32% in assay [5]; -8.3% in assay [6].

Regarding `COc1ccc([N+](=O)[O-])cc1NC(=O)N(C)Cc1ccco1`, the Inhibition in assay [1] was 9.28%; in assay [2], 17.46%; in assay [3] it was 6.67%; in assay [4], 14.11%; in assay [5], -1.23%; in assay [6], -10.86%.

Take `O=C(CN1CCOCC1)N1CCOCC1`: the Inhibition is 15.46% in assay [1]; -15.04% in assay [2]; 7.84% in assay [3]; 3.48% in assay [4]; -1.35% in assay [5]; -8.59% in assay [6].

For `Clc1ccc(/C=C/c2nc(Cl)c(-c3ccc(Cl)cc3)c(Cl)n2)cc1`, the Inhibition in assay [1] is 8.11%; in assay [2], 11.58%; in assay [3], 9.97%; in assay [4], 19.84%; in assay [5], 4.64%; in assay [6], -12.98%.

As to `CCn1c2ccccc2c2cc(NC(=O)Nc3ccc([N+](=O)[O-])cc3C)ccc21`, the Inhibition in assay [1] was found to be 15.43%; in assay [2] it was 8.35%; in assay [3], 6.19%; in assay [4] it was 0.72%; in assay [5] it was 18.4%; in assay [6], 0.49%.

In the case of `Clc1ccc(Oc2nc3c(Cl)cccc3s2)cc1Cl`, the Inhibition was 12.48% in assay [1]; 12.9% in assay [2]; 4.52% in assay [3]; 1.06% in assay [4]; 1.36% in assay [5]; -15.72% in assay [6].

For the molecule `Cc1nc(N)nc(O)c1CCCNc1ccc(CCC2(CCl)OCCO2)cc1`, the Inhibition in assay [1] came out at 17.48%; in assay [2] it was 2.84%; in assay [3] it was 11.06%; in assay [4] it was 8.53%; in assay [5], 1.57%; in assay [6] it was 3.7%.

With `CCN(c1ccccc1)c1nc(Cl)nc2c1cnn2C`, the Inhibition in assay [1] was 9.86%; in assay [2], 12.26%; in assay [3] it was 4.23%; in assay [4] it was 13.76%; in assay [5] it was 2.54%; in assay [6], -8.45%.

Regarding `O=c1[nH]c2c(cnn2-c2ccc(Cl)cc2)c(=O)n1-c1cccc(Cl)c1`, the Inhibition was 5.86% in assay [1]; 6.48% in assay [2]; -10.38% in assay [3]; 28.41% in assay [4]; 2.46% in assay [5]; -10.88% in assay [6].

In the case of `c1ccc(-n2ncc3cccnc32)cc1`, the Inhibition in assay [1] was 6.65%; in assay [2], -2.45%; in assay [3] it was 7.04%; in assay [4], 9.31%; in assay [5], -0.36%; in assay [6], -9.65%.

On to `CCOC(=O)C(=Cc1ccc(Br)cc1)C(=O)OCC`, for which the Inhibition in assay [1] was 4.77%; in assay [2], 8.54%; in assay [3] it was -5.6%; in assay [4], 28.34%; in assay [5] it was 19%; in assay [6], -1.07%.

For `CC1CC=C(O)C12OCC(C)(C)CO2` (stereo not given), the Inhibition is 3.19% in assay [1]; -6.5% in assay [2]; 5.59% in assay [3]; 14.38% in assay [4]; 0.02% in assay [5]; -5.4% in assay [6].

Regarding `N#Cc1cc(-c2ccccc2)[nH]c1-c1nccc2ccccc12`, the Inhibition in assay [1] was -0.89%; in assay [2], -11.99%; in assay [3], 7.81%; in assay [4] it was 10.89%; in assay [5], 17.5%; in assay [6], -6.55%.

As for `O=C(Nc1cccc2ccccc12)c1ccccc1`, the Inhibition was 1.57% in assay [1]; -13.68% in assay [2]; 5.05% in assay [3]; -4.37% in assay [4]; 0.1% in assay [5]; -4.91% in assay [6].

Regarding `Cc1cc2c(cc1C)NC1=C(O)C(c3cccc(O)c3)OC1=N2` (stereo not given), the Inhibition is 3.69% in assay [1]; 4.58% in assay [2]; -10.78% in assay [3]; 28.82% in assay [4]; 3.61% in assay [5]; -0.13% in assay [6].

For the molecule `Nc1ccnn1-c1ccccc1`, the Inhibition is 7.55% in assay [1]; -6.56% in assay [2]; 2.95% in assay [3]; 26.2% in assay [4]; 2.01% in assay [5]; -2.01% in assay [6].

`COC1OC2COC(c3ccccc3)OC2C(=O)C1NC(=O)c1ccccc1` (stereo not given): the Inhibition in assay [1] is 8.72%; in assay [2], 4.09%; in assay [3], 10.65%; in assay [4] it was 10.3%; in assay [5] it was 2.12%; in assay [6], -18.55%.

For the molecule `COc1ccc(/C(C#N)=C/c2ccccn2)cc1`, the Inhibition is 30.75% in assay [1]; -12.49% in assay [2]; 21.69% in assay [3]; 10.64% in assay [4]; 7.54% in assay [5]; 8.53% in assay [6].

For the molecule `O=C(O)C1C2OC3C(OC(=O)C31)C2Br` (stereo not given), the Inhibition in assay [1] came out at 25.96%; in assay [2], 9.29%; in assay [3] it was 24.67%; in assay [4] it was 4%; in assay [5], 4.3%; in assay [6] it was 11.09%.

On to `CCCCn1cnc2c(S)nc(N)nc21`, for which the Inhibition was 6.68% in assay [1]; -8.46% in assay [2]; -1.37% in assay [3]; 7.23% in assay [4]; 1.37% in assay [5]; -12.06% in assay [6].
